Among all 86,000 compounds or so, about 1,100 (1.3%) were called active.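 Rule for the calls: active = compounds whose percent inhibition of the receptor-coactivator binding signal exceeds about 50% in the single-dose screen (limit read from the data); inactive = the rest.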 The list comes from a sample in which actives are over-represented; it also holds similar structures and randomly drawn compounds.
molecular target: Estrogen receptor beta (Homo sapiens) (UniProt Q92731); assay: blockers of coactivator peptide binding to ERβ – biochemical, TR-FRET, ERβ LBD, SRC-1 peptide, primary screen (AID 633); conditions: TR-FRET ER-beta LBD / SRC1-Cy5 peptide binding; at 25.6 µM; hits give high values; receptor agonist-loaded with 1 µM estradiol;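 note: 0% = receptor plus peptide wells without compound and 100% = peptide-only wells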
Sequence (Q92731 whole entry, looked up, the tested form may be a part): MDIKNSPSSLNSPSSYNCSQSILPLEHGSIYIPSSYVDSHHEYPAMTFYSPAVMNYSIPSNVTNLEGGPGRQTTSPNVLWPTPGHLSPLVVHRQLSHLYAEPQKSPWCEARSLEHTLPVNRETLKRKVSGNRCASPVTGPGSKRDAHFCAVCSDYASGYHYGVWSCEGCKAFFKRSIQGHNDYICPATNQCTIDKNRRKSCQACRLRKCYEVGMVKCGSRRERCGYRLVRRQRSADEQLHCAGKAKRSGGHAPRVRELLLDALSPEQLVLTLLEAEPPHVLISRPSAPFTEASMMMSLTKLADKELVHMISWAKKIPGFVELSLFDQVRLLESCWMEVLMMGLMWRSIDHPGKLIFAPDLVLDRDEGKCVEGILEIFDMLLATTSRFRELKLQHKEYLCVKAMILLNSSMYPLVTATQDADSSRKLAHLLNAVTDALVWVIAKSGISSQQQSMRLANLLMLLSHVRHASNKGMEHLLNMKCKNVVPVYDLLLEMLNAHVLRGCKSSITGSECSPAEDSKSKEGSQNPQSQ

inhibition, inactive:
c1ccc2c(-c3nn4nnnc4c4ccccc34)cccc2c1 -6.58%
O=C(CN1C(=O)CC(c2ccccc2)=Nc2ccccc21)NC1CCCCC1 -6.21%
O=C(NCc1cccnc1)Nc1ccccc1F -19.3%
O=C(N/N=C/C=C/c1ccccc1)C1CC1(c1ccccc1)c1ccccc1 (centres undefined) 16.4%
C=CCn1c(=S)[nH]c2nc3c(cc2c1=O)COC(C)(C)C3 -1.84%
Cc1cc2c(c(=O)n1Cc1ccco1)C(c1ccccc1)C(C#N)=C(N)O2 (centres undefined) -16.4%
C=CCNC(=O)CSc1nc2sc(C)c(C)c2c(=O)[nH]1 6.38%
CC(C)CC(N=C1NC(C)(C)Cc2ccccc21)C(=O)O (centres undefined) -1.78%
Oc1c(CN2CCN(c3ccc(F)cc3)CC2)cc(Cl)c2cccnc12 1.3%
O=c1c2ccccc2nnn1CSc1nnnn1-c1ccccc1 -2.64%
Cc1cc(=O)oc2cc(OCC3CC(c4ccccc4Cl)=NO3)ccc12 (centres undefined) -1.82%
CC(c1ccco1)N(C(=O)Nc1ccccc1)C1CCCCC1 (centres undefined) 0.39%
N#CC1=C(N)N(c2ccccc2)C2=C(C(=O)CCC2)C1c1ccccc1 (centres undefined) -5.84%
Cc1ccc2c(c1)N(CC(=O)N(Cc1ccccn1)Cc1ccco1)C(=O)C(C(C)C)O2 (centres undefined) 1.63%
COC(=O)CSc1snnc1-c1ccc(Cl)c(Cl)c1 -8.59%
Cc1cc2nc(SCCN3CCOCC3)[nH]c2cc1C -13.7%
O=C(CN1CCSCC1)N/N=C/c1ccc(F)cc1F 12.6%
CCNCCC(=O)N1c2ccccc2Sc2ccc(NC(=O)OCC)cc21 -17.8%
Cn1ccs/c1=N\S(=O)(=O)c1ccc(C(C)(C)C)cc1 0.33%
CCOC(=O)C1=C(C)NC(SC)=NC1c1ccccc1 (centres undefined) -3.63%
COc1cc(OC)c(-n2c(C)cc(C=O)c2C)cc1Cl 4.25%
COc1ccccc1-c1nc(C#N)c(N2CCC(C(N)=O)CC2)o1 -16.6%
COc1ccc(S(=O)(=O)N/N=C\c2ccc(OC)c(COc3ccc(C)cc3[N+](=O)[O-])c2)cc1 27.5%
Cc1cc(C)cc(N(CC(=O)N2CC=C(c3ccccc3)CC2)S(=O)(=O)c2c(C)noc2C)c1 -1.97%
C=CCn1c(=O)c2ccccc2n2c(SCC(=O)N3CCCc4ccccc43)nnc12 -1.59%
Cc1nnc(SC(C)C(=O)Nc2ccc(S(=O)(=O)NC3CCCCC3)cc2)s1 (centres undefined) 17.8%
Cc1cc(N2CCN(S(=O)(=O)c3ccc(C)c(C)c3)CC2)c2ccccc2n1 3.59%
O=C(COc1ccccc1)Nc1nonc1NC(=O)COc1ccccc1 4.67%
CCOC(=O)c1[nH]c2ccc(OC)cc2c1NC(=O)CCN1CCN(Cc2ccccc2)CC1 5.39%
CCSc1ccccc1C(=O)NCc1ccc(OC)cc1 15.2%
CC(NC(=O)CN1CCN(Cc2ccc(Cl)cc2)C1=O)c1ccc2c(c1)OCCO2 (centres undefined) -8.28%
CCOc1ccc(-c2nnc(-c3ccco3)o2)cc1 -5.81%
COc1ccc(NC(=O)CCN2CCCC2)c(OC)c1 -0.42%
CCCc1noc2c1/C(=N\O)CCC2 1.64%
COc1cccc(NS(=O)(=O)c2ccc3[nH]cc(C(=O)NCCCOC(C)C)c(=O)c3c2)c1 19.5%

inhibition, active:
Cc1cccc(-n2c(Cc3cc(=O)[nH]c(=O)[nH]3)nnc2SC(C)C)c1 51.8% [fluorescence artefact?]
C=CCn1c(SCc2cc(C(=O)OC)c(C)o2)nnc1-c1ccncc1 51.1%
COc1ccc(Nc2oc(-c3ccccc3Cl)nc2C#N)cc1 76.6% [fluorescence artefact?]
COc1cc(OC)c(C(=O)Nc2ccc(N(C)C)cc2)cc1OC 97.4% [fluorescence artefact?]
Cc1nc2ccc(C(=O)O)cc2[nH]1 56.8%
CCOC(=O)N1CCN(C(c2cccnc2)c2ccc3cccnc3c2O)CC1 (centres undefined) 58% [fluorescence artefact?]
CS(=O)(=O)c1ccc2c(c1)SC1=NC(=O)/C(=C/c3ccco3)C(=N)N12 79% [fluorescence artefact?]
CC1(N2CCOCC2)CC2(O)C(=[N+]1[O-])CCc1nonc12 (centres undefined) 58.1%
CC(C)C1N=C2c3ccccc3N=C(SCC(=O)c3ccc(O)c(O)c3)N2C1=O (centres undefined) 52.4% [fluorescence artefact?]
